Experimental data from PubChem BioAssay (Tox21).
The source made the active and inactive calls. Unless noted, calls follow the shape of the dose curve; as a rule, active = well fitted curve in the direction sought with a large enough effect in the repeat runs; inconclusive = weak or mixed curves; inactive = no such curve, though single readings can be large; an effect the other way counts as inactive or inconclusive.

Legend:
[1] = qHTS assay to identify small molecule antagonists of the glucocorticoid receptor (GR) signaling pathway - cell viability counter screen (AID 720693); also: nearly all actives have a fitted effect of over 55% in size
[2] = qHTS assay for identifying genotoxic compounds that show differential cytotoxicity against isogenic chicken DT40 cell lines with known DNA damage response pathways - Rev3 mutant cell line (AID 743014); also: nearly all actives have a fitted effect of over 55% in size
[3] = qHTS assay to identify small molecule antagonists of the androgen receptor (AR) signaling pathway - cell viability counter screen (AID 743033; also: nearly all actives have a fitted effect of over 45% in size)
[4] = qHTS assay to identify small molecule antagonists of the androgen receptor (AR) signaling pathway using the MDA cell line - cell viability counter screen (AID 743041; also: nearly all actives have a fitted effect of over 45% in size)
In short: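 Viability counter screen run alongside the AR antagonist reporter: cells seeded 5 h before compound, R1881 added, 16 h incubation at 37C without CO2, fluorescent CellTiter-Fluor signal quantified.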

[5] = system: thyroid hormone receptor (rat, GH3 cells); assay: qHTS assay to identify small molecule agonists of the thyroid receptor (TR) signaling pathway (AID 743066; calls by dose curve; also: potency is read from the fitted curve at half-maximal effect)
[6] = qHTS assay to identify small molecule antagonists of the estrogen receptor alpha (ER-alpha) signaling pathway using the BG1 cell line - cell viability counter screen (AID 743081);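 also: compound given together with 17beta-estradiol as the ER stimulus; nearly all actives have a fitted effect of over 45% in size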; also: potency is read from the fitted curve at half-maximal effect
Aromatase (Homo sapiens) = Aromatase (Homo sapiens) (UniProt P11511); assay: qHTS assay to identify aromatase inhibitors (AID 743083); also: nearly all actives have a fitted effect of over 55% in size
[7] = biological target: Androgen receptor (Homo sapiens) (UniProt P10275); assay: qHTS assay to identify small molecule agonists of the androgen receptor (AR) signaling pathway (AID 743036; active = well fitted activation curve with a large enough effect in the signal ratio in the repeat runs, with a control signal flat, not every such curve was filed as active; inconclusive = weak or mixed curves, or effect the other way; inactive = no such curve, though single readings can be large or run the other way; the % refers to the signal ratio; also: potency is read from the fitted curve at half-maximal effect)
In short: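 AR-bla HEK293 cells, 2,000/well; 4 h preincubation 37C/5% CO2; compound (DMSO) 16 h at 37C; LiveBLAzer B/G FRET substrate 2 h RT; fluorescence intensity read-out.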

[8] = biological target: Androgen receptor (Homo sapiens) (UniProt P10275); assay: qHTS assay to identify small molecule agonists of the androgen receptor (AR) signaling pathway using the MDA cell line (AID 743040; also: nearly all actives have a fitted effect of over 20% in size; also: potency is read from the fitted curve at half-maximal effect)
In short: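 Luminescence from ONE-Glo, read after 30 min at room temperature, reflects MMTV-driven luciferase in MDA-kb2 cells (AR- and GR-responsive). Treatment lasted 16 h at 37C, 0% CO2.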

[9] = qHTS assay to identify small molecule antagonists of the thyroid receptor (TR) signaling pathway (AID 743065); also: nearly all actives have a fitted effect of over 55% in size
In short: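 GH3.TRE-Luc rat pituitary cells carrying two TR response elements driving luciferase were plated for 4 h, given compound plus 1 nM T3 (final), and incubated 23.5 h at 37 C. ONE-Glo luminescence measured reporter inhibition; CellTiter-Fluor fluorescence tracked cytotoxicity.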

[10] = qHTS assay to identify small molecule antagonists of the estrogen receptor alpha (ER-alpha) signaling pathway - cell viability counter screen (AID 743074; calls by dose curve;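 also: HEK293 cells carrying ER-alpha-UAS-bla reporter stimulated with 17beta-estradiol; nearly all actives have a fitted effect of over 45% in size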)
[11] = biological target: Estrogen receptor (Homo sapiens) (UniProt P03372); assay: qHTS assay to identify small molecule agonists of the estrogen receptor alpha (ER-alpha) signaling pathway using the BG1 cell line (AID 743079); conditions: BG1Luc4E2 cells, ERE-luciferase agonist, 22 h; activation: at 70.3 µM (top of the series); also: nearly all actives have a fitted effect of over 20% in size; also: potency is read from the fitted curve at half-maximal effect
[12] = qHTS assay to identify small molecule antagonists of the estrogen receptor alpha (ER-alpha) signaling pathway using the BG1 cell line (AID 743080; calls by dose curve;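 also: BG1 cells stimulated with 17beta-estradiol alongside compound; nearly all actives have a fitted effect of over 25% in size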; also: potency is read from the fitted curve at half-maximal effect)
In short: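 Quantitative HTS on the Tox21 10K library: BG1 cells with endogenous ER-alpha and ERE-luciferase reporter, 17beta-estradiol stimulation, 21.5 h compound exposure, luminescence endpoint with parallel fluorescence cytotoxicity counter-read.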

[13] = biological target: Androgen receptor (Homo sapiens) (UniProt P10275); assay: qHTS assay to identify small molecule antagonists of the androgen receptor (AR) signaling pathway using the MDA cell line (AID 743042; also: nearly all actives have a fitted effect of over 55% in size)
In short: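 MDA-kb2 cells (human breast carcinoma, stably carrying an MMTV-luciferase reporter responsive to AR and GR) were plated at 3,000 cells/well and preincubated 5 hr at 37C, then given compound plus R1881 agonist for 16 h. ONE-Glo luminescence was read.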

[14] = qHTS assay to identify small molecule antagonists of the thyroid receptor (TR) signaling pathway - cell viability counter screen (AID 743064); also: nearly all actives have a fitted effect of over 50% in size; also: potency is read from the fitted curve at half-maximal effect
In short: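 GH3.TRE-Luc cells, 4 h pre-plating; cpd + T3 1 nM final; 37 °C 23.5 h; CellTiter-Fluor 30 min; fluorescence read.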

[15] = biological target: Estrogen receptor (Homo sapiens) (UniProt P03372); assay: qHTS assay to identify small molecule agonists of the estrogen receptor alpha (ER-alpha) signaling pathway (AID 743075; calls by dose curve;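 also: HEK293 GripTite cells with ER-alpha and UAS-driven beta-lactamase reporter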; also: potency is read from the fitted curve at half-maximal effect)
[16] = biological target: Androgen receptor (Homo sapiens) (UniProt P10275); assay: qHTS assay to identify small molecule antagonists of the androgen receptor (AR) signaling pathway (AID 743035; active = well fitted inhibition curve with a large enough effect in the signal ratio in the repeat runs, not every such curve was filed as active; inconclusive = weak or mixed curves, or effect the other way; inactive = no such curve, though single readings can be large or run the other way; the % refers to the signal ratio)
In short: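 Beta-lactamase FRET read (2 h RT incubation with LiveBLAzer B/G) following 16 h of compound plus R1881 treatment of AR-UAS-bla HEK293 cells, which had been pre-incubated 4 h at 37C.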

[17] = biological target: Estrogen receptor (Homo sapiens) (UniProt P03372); assay: qHTS assay to identify small molecule antagonists of the estrogen receptor alpha (ER-alpha) signaling pathway (AID 743069; active = well fitted curve in the direction sought with a large enough effect in the signal ratio in the repeat runs, not every such curve was filed as active; inconclusive = weak or mixed curves, or effect the other way; inactive = no such curve, though single readings can be large or run the other way; the % refers to the signal ratio)
In short: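 Estradiol-stimulated ER-alpha-UAS-bla HEK293 cells, 18 hr compound exposure at 37C. LiveBLAzer B/G substrate, 2 hr RT, fluorescence read.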

[18] = qHTS assay for identifying genotoxic compounds that show differential cytotoxicity against isogenic chicken DT40 cell lines with known DNA damage response pathways - Rad54/Ku70 mutant cell line (AID 743015); also: nearly all actives have a fitted effect of over 60% in size; also: potency is read from the fitted curve at half-maximal effect
[19] = qHTS assay for identifying genotoxic compounds that show differential cytotoxicity against isogenic chicken DT40 cell lines with known DNA damage response pathways - wild type cell line (AID 743012); also: nearly all actives have a fitted effect of over 60% in size
In short: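 First, wild type DT40 cells were plated at 300 per well and equilibrated about 0.5 h at 37 C/5% CO2. Next, compounds in DMSO were added and exposure lasted 40 h. Finally, CellTiter-Glo was added for 30 min at room temperature and luminescence recorded.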
% is scaled to controls: 0 for no effect and ±100 for the full control effect.

Chain of Aromatase (Homo sapiens) (P11511 whole entry, looked up): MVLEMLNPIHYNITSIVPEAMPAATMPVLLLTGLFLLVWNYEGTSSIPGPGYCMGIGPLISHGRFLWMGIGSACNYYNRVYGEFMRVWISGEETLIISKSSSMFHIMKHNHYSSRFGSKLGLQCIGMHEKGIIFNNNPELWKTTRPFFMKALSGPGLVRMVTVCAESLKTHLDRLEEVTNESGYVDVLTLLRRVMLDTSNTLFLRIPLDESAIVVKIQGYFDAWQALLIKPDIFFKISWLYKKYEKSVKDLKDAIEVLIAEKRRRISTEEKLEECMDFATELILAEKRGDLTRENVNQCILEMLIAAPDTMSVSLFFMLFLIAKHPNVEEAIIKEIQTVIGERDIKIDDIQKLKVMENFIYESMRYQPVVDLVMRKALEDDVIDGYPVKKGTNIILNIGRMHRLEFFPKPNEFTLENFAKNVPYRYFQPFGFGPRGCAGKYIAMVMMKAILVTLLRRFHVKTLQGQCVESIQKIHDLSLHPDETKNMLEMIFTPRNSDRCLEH
Chain of Androgen receptor (Homo sapiens) (P10275 whole entry, looked up): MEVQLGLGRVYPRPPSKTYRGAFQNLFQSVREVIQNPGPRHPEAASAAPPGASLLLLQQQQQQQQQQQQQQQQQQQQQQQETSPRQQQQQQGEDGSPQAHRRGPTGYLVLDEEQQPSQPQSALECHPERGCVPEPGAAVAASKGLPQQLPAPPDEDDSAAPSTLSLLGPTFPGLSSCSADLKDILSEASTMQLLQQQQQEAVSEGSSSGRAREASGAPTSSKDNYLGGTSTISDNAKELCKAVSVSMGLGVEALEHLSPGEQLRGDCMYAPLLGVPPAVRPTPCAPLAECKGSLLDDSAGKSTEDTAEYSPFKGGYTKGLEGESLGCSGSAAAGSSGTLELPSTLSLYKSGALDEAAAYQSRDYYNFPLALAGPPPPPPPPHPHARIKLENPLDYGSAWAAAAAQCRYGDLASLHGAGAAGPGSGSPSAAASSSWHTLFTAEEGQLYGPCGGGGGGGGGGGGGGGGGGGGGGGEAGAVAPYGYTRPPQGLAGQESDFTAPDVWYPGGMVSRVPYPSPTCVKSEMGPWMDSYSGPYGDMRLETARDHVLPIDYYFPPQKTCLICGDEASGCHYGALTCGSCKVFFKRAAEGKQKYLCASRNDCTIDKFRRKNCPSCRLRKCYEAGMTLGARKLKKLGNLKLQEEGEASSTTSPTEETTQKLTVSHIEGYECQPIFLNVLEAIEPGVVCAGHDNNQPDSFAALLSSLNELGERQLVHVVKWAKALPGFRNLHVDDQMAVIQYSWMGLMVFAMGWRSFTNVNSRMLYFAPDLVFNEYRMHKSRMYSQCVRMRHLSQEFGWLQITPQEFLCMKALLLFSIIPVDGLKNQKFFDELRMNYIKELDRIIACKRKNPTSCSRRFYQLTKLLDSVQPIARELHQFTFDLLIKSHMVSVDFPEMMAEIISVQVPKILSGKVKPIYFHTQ
Chain of Estrogen receptor (Homo sapiens) (P03372 whole entry, looked up): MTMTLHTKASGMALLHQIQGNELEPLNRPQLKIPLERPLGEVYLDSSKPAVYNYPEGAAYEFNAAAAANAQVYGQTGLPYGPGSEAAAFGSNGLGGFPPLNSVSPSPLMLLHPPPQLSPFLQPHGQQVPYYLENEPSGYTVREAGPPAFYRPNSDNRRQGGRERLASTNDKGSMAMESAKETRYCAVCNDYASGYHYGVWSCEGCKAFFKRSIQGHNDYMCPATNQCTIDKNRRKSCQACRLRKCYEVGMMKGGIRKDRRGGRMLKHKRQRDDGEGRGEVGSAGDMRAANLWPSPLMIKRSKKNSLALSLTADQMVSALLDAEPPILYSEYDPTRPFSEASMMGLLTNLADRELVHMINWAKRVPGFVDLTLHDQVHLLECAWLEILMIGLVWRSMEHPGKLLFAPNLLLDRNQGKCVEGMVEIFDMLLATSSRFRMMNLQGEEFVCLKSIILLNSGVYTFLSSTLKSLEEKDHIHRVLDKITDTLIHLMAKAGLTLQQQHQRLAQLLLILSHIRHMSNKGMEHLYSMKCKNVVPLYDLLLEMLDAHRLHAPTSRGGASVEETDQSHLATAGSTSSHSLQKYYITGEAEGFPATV

CN1CCc2c(c3ccccc3n2Cc2ccccc2)C1
inactive: Potency [1] | Potency [2] | Potency [3] | Potency [4] | Potency [5] | Potency [6] | Potency (Aromatase (Homo sapiens))

CCC(=O)Oc1ccc2c(c1)CC[C@@H]1[C@@H]2CC[C@]2(C)[C@@H](OC(=O)CC)CC[C@@H]12
active: Potency [7] 2.39 µM | Potency [8] 1.19 µM | activation [11] 99.5%
inactive: Potency [1] | Potency [4] | Potency [9] | Potency [5] | Potency [10] | Potency [12] | Potency [6]

COc1cc(C)c(/C=C/C(C)=C/C=C/C(C)=C/C(=O)O)c(C)c1C
active: Potency [5] 5.96 µM | Potency [15] 4.25 µM [inconclusive] | Potency [12] 0.473 µM
inactive: Potency [1] | Potency [3] | Potency [8] | Potency [4] | Potency [13] | Potency [14] | Potency [10] | Potency [6]

C=Cc1c(C)c2cc3nc(cc4[nH]c(cc5nc(cc1[nH]2)C(C)=C5CCC(=O)OC)c(CCC(=O)O)c4C)[C@@]1(C)C3=CC=C(C(=O)OC)[C@H]1C(=O)OC
inactive: Potency [1] | Potency [3] | Potency [5] | Potency [10] | Potency [15] | Potency [11] | Potency [12] | Potency (Aromatase (Homo sapiens))

CC(C)(CO)[C@@H](O)C(=O)NCCCC(=O)O
inactive: Potency [1] | Potency [3] | Potency [16] | Potency [7] | Potency [8] | Potency [4] | Potency [13] | Potency [14] | Potency [9] | Potency [5] | Potency [17] | Potency [10] | Potency [15] | Potency [12] | Potency [6] | Potency (Aromatase (Homo sapiens))

O=C(Nc1ccc(O)cc1)c1ccccc1O
inactive: Potency [1] | Potency [18] | Potency [8] | Potency [4] | Potency [13] | Potency [14] | Potency [9] | Potency [5] | Potency [17] | Potency [10] | Potency [15] | Potency [6] | Potency (Aromatase (Homo sapiens))
active: Potency [11] 13.3 µM

CCC[C@@H]1C[C@@H](C(=O)N[C@@H]([C@H]2O[C@H](SC)[C@H](O)[C@@H](O)[C@H]2O)[C@H](C)Cl)N(C)C1
inactive: Potency [1] | Potency [3] | Potency [4] | Potency [14] | Potency [5] | Potency [10] | Potency [15] | Potency [11] | Potency [12] | Potency [6] | Potency (Aromatase (Homo sapiens))

O=C(O)CCC/C=C\C[C@@H]1[C@@H](/C=C/[C@@H](O)COc2cccc(Cl)c2)[C@H](O)C[C@@H]1O
inactive: Potency [19] | Potency [2] | Potency [18] | Potency [3] | Potency [16] | Potency [7] | Potency [8] | Potency [13] | Potency [14] | Potency [9] | Potency [5] | Potency [10] | Potency [15] | Potency [11] | Potency [6] | Potency (Aromatase (Homo sapiens))

c1ccc2cc(C3=NCCN3)ccc2c1
inactive: Potency [1] | Potency [3] | Potency [4] | Potency [14] | Potency [5] | Potency [17] | Potency [10] | Potency [15] | Potency [11] | Potency [6] | Potency (Aromatase (Homo sapiens))
active: Potency [18] 18.8 µM

CNC(=O)[C@H](Cc1c[nH]c2ccccc12)NC(=O)[C@@H](CC(=O)NO)CC(C)C
inactive: Potency [1] | Potency [3] | Potency [4] | Potency [9] | Potency [5] | Potency [10]
active: Potency [14] 1.68 µM | Potency [6] 2.66 µM

CC(C)(C)NC(=O)[C@H]1CC[C@H]2[C@@H]3CC=C4C=C(C(=O)O)CC[C@]4(C)[C@H]3CC[C@]12C
inactive: Potency [1] | Potency [3] | Potency [16] | Potency [8] | Potency [4] | Potency [13] | Potency [9] | Potency [5] | Potency [17] | Potency [15] | Potency [11] | Potency [12] | Potency (Aromatase (Homo sapiens))

O=C(O)[C@H](CC(=O)N1C[C@H]2CCCC[C@H]2C1)Cc1ccccc1
inactive: Potency [1] | Potency [18] | Potency [3] | Potency [14] | Potency [5] | Potency [17] | Potency [15] | Potency [12] | Potency [6] | Potency (Aromatase (Homo sapiens))
active: Potency [11] 33.5 µM

CCCCC(O)c1ccccc1 (stereo not given)
inactive: Potency [1] | Potency [18] | Potency [3] | Potency [14] | Potency [9] | Potency [5] | Potency [17] | Potency [10] | Potency [15] | Potency [12] | Potency [6] | Potency (Aromatase (Homo sapiens))
active: Potency [11] 21.1 µM
